{"source": "PubChem BioAssay AID651995", "about": "(Sanford-Burnham Center for Chemical Genomics, 2013)", "note": "The campaign covered roughly 2,500 compounds. About 480 (19%) were called active. Only a sample is shown. A number with no mark means an inactive call.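 Rule for the calls: active = mean inhibition above about 25% (limit read from the data); inactive = the rest.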"}
{"test": "Wnt3a reporter signal inhibition, confirmation, counter-screen for Gli-SUFU antagonist project, Wnt-LIGHT cells, luminescence, single concentration (AID 651995)", "conditions": "Wnt3a-driven luciferase reporter, at 6.25 µM, hits give high values"}
{"smiles": "CN(c1ccc2nc3ccccc3c(=O)n2n1)C1CCCCC1", "inhibition": "101% (active)"}
{"smiles": "CCC(Cc1ccccc1)NC(=O)C1CCCCC1", "note": "(stereo unspecified)", "inhibition": "-4.89%"}
{"smiles": "CC(C)Oc1ccc(CN2CCC(n3nccc3NC(=O)c3cccnc3)CC2)cc1", "inhibition": "-35.7%"}
{"smiles": "CC(C)C(=O)Nc1nnc(SCC(=O)N2C(C)CCCC2C)s1", "note": "(stereo unspecified)", "inhibition": "-26.6%"}
{"smiles": "O=C1/C(=C\\c2cccnc2)CN(Cc2ccccc2)C/C1=C\\c1cccnc1", "inhibition": "-9.32%"}
{"smiles": "CC(=O)OCCC(C)C", "inhibition": "-9.39%"}
{"smiles": "Brc1c(CSc2nncc3ccccc23)nc2ccccn12", "inhibition": "1.67%"}
{"smiles": "CCCOc1ccc(Cc2c(Cl)nc(SC)nc2NC)cc1", "inhibition": "26.9% (active)"}
{"smiles": "CC(C)(CNC(=O)c1ccc(Cl)c(S(=O)(=O)N2CCc3ccccc3C2)c1)N1CCOCC1", "inhibition": "-21.4%"}
{"smiles": "Cc1cc(NC(=O)c2cccc(N3C(=O)CCC3=O)c2)no1", "inhibition": "66% (active)"}
{"smiles": "CCCCNc1nc2c(c(=O)n(C)c(=O)n2C)n1Cc1cccc(OC)c1", "inhibition": "36.1% (active)"}
{"smiles": "c1c2c(cc3sc(N4CCCCC4)nc13)OCCO2", "inhibition": "85.8% (active)"}
{"smiles": "CCN1/C(=C/C(=S)Nc2ccccc2)Sc2ccccc21", "inhibition": "-77.3%"}
{"smiles": "COC(=O)c1ccc(CSc2nnc(N)s2)o1", "inhibition": "-4.51%"}
{"smiles": "CCOC(=O)c1cnc(-n2nc(C)cc2C)nc1NNc1cc(C)nc(-c2ccccc2)n1", "inhibition": "40.7% (active)"}
{"smiles": "O=C1C=C(c2ccnc3cc(Cl)ccc23)C[C@@H](c2ccc3c(c2)OCO3)C1", "inhibition": "27.6% (active)"}
{"smiles": "COc1ccc(OC)c(Cc2cnc3nc(N)nc(N)c3c2C)c1", "inhibition": "14.4%"}
{"smiles": "CC1CC2=C(CC1/C=N/NC(N)=S)C(C)(C)CCC2", "note": "(stereo unspecified)", "inhibition": "21.2%"}
{"smiles": "O=C(NCCOCc1ccc(Cl)cc1)c1ncn[nH]1", "inhibition": "33.3% (active)"}
{"smiles": "CC(=O)Nc1ccc(NC(=O)c2ccc3c(c2)C(=O)N(c2ccccc2C)C3=O)cc1", "inhibition": "3.62%"}
{"smiles": "CCc1c(C)[nH]c(=S)c(C#N)c1C", "inhibition": "-19.5%"}
{"smiles": "COc1ccc(NC(=O)[C@H](NC(=O)[C@@H]2Cc3ccccc3CN2)c2ccccc2)cc1", "inhibition": "-2.11%"}
{"smiles": "Cc1ccc(C(=O)C[n+]2cc(-c3ccccc3)n3c2CCCCC3)cc1", "inhibition": "-0.91%"}
{"smiles": "COc1cc(C(=O)OC2CCOC2=O)c([N+](=O)[O-])cc1OC", "note": "(stereo unspecified)", "inhibition": "1.38%"}
{"smiles": "COc1ccc(OC)c(/C=N/NC(=O)c2ccc[n+](CC(=O)c3ccccc3)c2)c1", "inhibition": "2.64%"}
{"smiles": "O=C(O)CCCn1cc(NC(=O)COc2cccc(Cl)c2)cn1", "inhibition": "6.24%"}
{"smiles": "CCCC1=Nc2cc(C(=O)NCc3ccco3)ccc2Sc2ccccc21", "inhibition": "-23.7%"}
{"smiles": "Cc1cc2[nH]ncc2cc1NC(=S)NC(=O)c1ccccc1", "inhibition": "-34.9%"}
{"smiles": "CC(C)OCC(O)CN1CCN(C(c2ccccc2)c2ccccc2)CC1", "note": "(stereo unspecified)", "inhibition": "-21.2%"}
{"smiles": "Cc1ccc(Nc2nc(N3CCOCC3)nc(N3CCOCC3)n2)cc1Cl", "inhibition": "-104%"}
{"smiles": "COc1ccccc1CCNC(=O)C(=O)NCCC1CCCCN1S(=O)(=O)c1cccs1", "note": "(stereo unspecified)", "inhibition": "-17.3%"}
{"smiles": "c1ccc(-n2nnnc2N2CCOCC2)cc1", "inhibition": "-14.5%"}
{"smiles": "CCc1c(C)nc2cc(C)[nH]n2c1=O", "inhibition": "-9.69%"}
{"smiles": "CCN(CC)CCNC(=O)c1ccc(NC(=O)c2cc(-c3ccncc3)nc3ccccc23)cc1", "inhibition": "-2.49%"}
{"smiles": "Cc1onc(-c2ccccc2)c1C(=O)Nc1ccccc1C#N", "inhibition": "-19.9%"}
{"smiles": "C/C(=N\\Nc1ccc(Cl)nn1)c1ccccc1O", "inhibition": "-26.7%"}
{"smiles": "CSc1ncccc1C(=O)Nc1nc2ccc(F)cc2s1", "inhibition": "81.3% (active)"}
{"smiles": "COc1cccc2cc(C(N)=O)/c(=N\\NC(=O)c3ccccc3)oc12", "inhibition": "-3.11%"}
{"smiles": "CCN(CC(=O)Nc1cc(Cl)ccc1C)C(=O)CSCc1ccc(C)cc1", "inhibition": "-8.43%"}
{"smiles": "Cc1nn(C)c(Cl)c1CN1CCC(n2nccc2NC(=O)C2CCCC2)CC1", "inhibition": "-36.2%"}
{"smiles": "CC(C)(C)c1ccc(Oc2ccc(N)cc2)cc1", "inhibition": "106% (active)"}
{"smiles": "COc1ccc(NS(=O)(=O)c2ccc(NC(C)=O)cc2)cc1OC", "inhibition": "13.2%"}
{"smiles": "Cc1ccc(S(=O)(=O)N(Cc2cc3ccccc3[nH]c2=O)CC2CCCO2)cc1", "note": "(stereo unspecified)", "inhibition": "1.8%"}
{"smiles": "CC(=O)c1c(C)[nH]c(C(=O)OCC(=O)Nc2sc3c(c2C#N)CCCC3)c1C", "inhibition": "-44.3%"}
{"smiles": "CN(C)c1cc[n+](Cc2ccccc2)cc1", "inhibition": "12.4%"}
{"smiles": "O=C(c1cc(Cl)cc(Cl)c1)N1CCC(=O)N(C(COCc2ccccc2)Cc2ccccc2)CC1", "note": "(stereo unspecified)", "inhibition": "-8.85%"}
{"smiles": "CC(C)Oc1ccc(/C=N/NC(=O)c2nnn(-c3nonc3N)c2CN(C)C2CCCCC2)cc1", "inhibition": "-59.5%"}
{"smiles": "COc1ccc(Cc2nnc(N/N=C/c3ccccc3O)[nH]c2=O)cc1OC", "inhibition": "59.9% (active)"}
{"smiles": "CCN(CCO)C(=S)Nc1cc(C(=O)OC)ccc1C(=O)OC", "inhibition": "-4.1%"}
{"smiles": "COc1ccc(C(=O)NCc2nnc(SCCOc3ccccc3)n2C)cc1", "inhibition": "-33.1%"}
{"smiles": "O=C(Nc1nc2ccc([N+](=O)[O-])cc2s1)c1ccc(S(=O)(=O)N2CCCc3ccccc32)cc1", "inhibition": "65.8% (active)"}
{"smiles": "Cc1ccc(-c2nc(CSCC(=O)NC3CCN(Cc4ccccc4)CC3)c(C)o2)cc1", "inhibition": "-19.9%"}
{"smiles": "COc1ccccc1N1CCN(Cc2cc(OC)c3c(c2)OCO3)CC1", "inhibition": "-25%"}
{"smiles": "COc1ccccc1C1C2=C(COC2=O)Nc2cc3c(cc21)OCO3", "note": "(stereo unspecified)", "inhibition": "-30.9%"}
{"smiles": "COC(=O)Cc1[nH]n(-c2nc3ccccc3s2)c(=O)c1C(C)=Nc1ccc(OC)cc1", "inhibition": "104% (active)"}
{"smiles": "O=C(Nc1cc2c3c(c1)C1CCCC1CN3CC1CCCC21)c1ccc([N+](=O)[O-])cc1", "note": "(stereo unspecified)", "inhibition": "-20.4%"}
{"smiles": "COc1ccc2nc(SCC(=O)Nc3c(C)cc(C)cc3C)[nH]c2c1", "inhibition": "-15%"}
{"smiles": "Cn1c(=O)c2c(nc(NCCc3ccccc3)n2Cc2ccccc2)n(C)c1=O", "inhibition": "-9.98%"}
{"smiles": "CCCOc1ccccc1C1CC(=O)Nc2cc3c(cc21)OCO3", "note": "(stereo unspecified)", "inhibition": "-18.6%"}
{"smiles": "CC1(C)CC(=O)c2c(n(S(=O)(=O)c3ccccc3)c3ccc(NS(=O)(=O)c4ccccc4)cc23)C1", "inhibition": "13.1%"}
{"smiles": "CC(C)c1ccc(OCC(O)CN2CCN(c3ccccn3)CC2)cc1", "note": "(stereo unspecified)", "inhibition": "-70.7%"}
{"smiles": "COc1ccc(/C=N/N=C2/C(=O)Nc3ccccc32)cc1O", "inhibition": "-23.9%"}
{"smiles": "CC(=O)Nc1cccc(OCC(=O)/C=C2\\N(C)c3ccccc3C2(C)C)c1", "inhibition": "-13.7%"}
{"smiles": "O=C(Nc1cccc(S(=O)(=O)Nc2ccc(Cl)cc2)c1)c1ccc2c(c1)OCCO2", "inhibition": "-22.2%"}
{"smiles": "C=CCn1c(SCC(=O)CC(=O)OCC)nc2cc(C(=O)N3CCC(C(N)=O)CC3)ccc2c1=O", "inhibition": "-31.2%"}
{"smiles": "O=C(CN1CCN(S(=O)(=O)c2cc(Cl)ccc2Cl)CC1)c1ccc(O)c(O)c1", "inhibition": "73.7% (active)"}
{"smiles": "Cc1cccc(NS(=O)(=O)c2ccc(-c3cnc(C4CC4)o3)cc2)c1", "inhibition": "-40.9%"}
{"smiles": "CN(C)CCN(C(=O)C1CCCCC1)c1nc2cc3c(cc2s1)OCO3", "inhibition": "-21.9%"}
{"smiles": "CCCc1nc(N)nc2c1C(=O)CC(C)(C)C2", "inhibition": "9.89%"}
{"smiles": "N#CC(C#N)=CN=c1ccn(Cc2ccc(Cl)cc2Cl)cc1", "inhibition": "-5.79%"}
{"smiles": "O=C(Cn1cc(C(=O)C2CC2)c2ccccc21)Nc1ccccc1Cl", "inhibition": "26.6% (active)"}
{"smiles": "O=C(C[C@H]1C/C=C\\C[C@@H](NC(=O)OCC2c3ccccc3-c3ccccc32)C(=O)O[C@@H](c2ccccc2)CNC1=O)N[C@H](CO)Cc1ccccc1", "inhibition": "-44.6%"}
{"smiles": "O=C(Nc1ccnn1C1CCN(C/C=C/c2ccc(F)cc2)CC1)C1CCCC1", "inhibition": "-63.4%"}
{"smiles": "CCNC(=S)N(CCN(CC)CC)Cc1cc2cc3c(cc2[nH]c1=O)OCO3", "inhibition": "-0.1%"}
{"smiles": "CN1C(CC(=O)Nc2ccc(Br)cc2)c2ccccc2CC1(C)C", "note": "(stereo unspecified)", "inhibition": "-37.9%"}
{"smiles": "Cc1cc([N+](=O)[O-])c(-c2ccc(/C=N/n3cnnc3)o2)cc1Cl", "inhibition": "-8.22%"}
{"smiles": "O=C(CN1C(=O)c2ccccc2S1(=O)=O)N1CCc2ccccc21", "inhibition": "72.4% (active)"}
{"smiles": "CNc1ccc(SC#N)cc1", "inhibition": "-9.54%"}
{"smiles": "CCOc1ccc(-n2c(O)c(/C=N/Nc3nc(C)cc(C)n3)c3ccccc3c2=O)cc1", "inhibition": "16.1%"}
{"smiles": "Cc1ccccc1C(=O)NC(=S)Nc1ccc(N2CCN(C(=O)c3ccccc3)CC2)cc1", "inhibition": "41.2% (active)"}
{"smiles": "O=C(O)c1ccc(N/N=C/c2ccc3ncccc3c2)cc1", "inhibition": "95% (active)"}
{"smiles": "NS(=O)(=O)c1ccc(CCNC(=O)CCCn2c(SCC(=O)N3CCCC3)nc3ccsc3c2=O)cc1", "inhibition": "-9.95%"}
{"smiles": "Cc1c(Cl)c([N+](=O)[O-])nn1Cc1ccc(C(=O)N/N=C\\c2cc(Cl)ccc2O)o1", "inhibition": "61.7% (active)"}
{"smiles": "Cc1nonc1C1CCCN1C(=O)c1cc(COc2cccc(C(F)(F)F)c2)on1", "note": "(stereo unspecified)", "inhibition": "-42%"}
{"smiles": "Cc1ccc(S(=O)(=O)NC(C)C(=O)Nc2ccccc2C(=O)N2CCCC2)cc1", "note": "(stereo unspecified)", "inhibition": "-22.3%"}
{"smiles": "CN(C)CCSc1nc(N)c2c3c(sc2n1)COC(C)(C)C3", "inhibition": "-37.2%"}
{"smiles": "C=CCOc1nc2c(c(=O)n(C)c(=O)n2C)n1Cc1ccc(Cl)cc1Cl", "inhibition": "-18%"}
{"smiles": "Cc1ccc(S(=O)(=O)N2C[C@@H]3CCCC[C@@H]3[C@@H](C)[C@H]2c2cn(Cc3ccccc3)c3ccc(F)cc23)cc1", "inhibition": "30.5% (active)"}
{"smiles": "CCOc1ccc(-n2c(O)c(/C=N/c3ccnn3Cc3ccncc3)c3ccccc3c2=O)cc1", "inhibition": "-8.8%"}
{"smiles": "Cc1ccc(O)c(NC(=O)COc2cc(C)ccc2C)c1", "inhibition": "-3.69%"}
{"smiles": "O=C1/C(=C/c2ccc(F)cc2)SC(=S)N1NS(=O)(=O)c1ccccc1", "inhibition": "12.4%"}
